Results: PubChem BioAssay AID687041 (Broad Institute, 2013)
Measured potencies and affinities stand elsewhere. Calls of active or inactive are those of the source.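 The calls were made as follows: active = compounds lowering miR-122 whose fitted half-maximal concentration is at most twice the top tested dose; inconclusive = flat fit with moderate reduction, or poor fit quality; inactive = the rest.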

Test: miR-122 quantity in Huh7 after inhibitor exposure – cell-based, RT-qPCR, dry powder, orthogonal assay for miR-122 inhibitor project, dose response (AID 687041)

O=C(CN1CCOCC1)Nc1ccc(Br)cc1C(=O)c1ccccc1
outcome: inactive
